Assay results taken from PubChem BioAssay (Tox21).
Results filed as inconclusive are left out. Entries that show only a call come without a potency. A number with no mark means an inactive call. Calls of active or inactive are those of the source. The call rests on the fitted dose curve.

Assay: p53 small molecule agonists, cell-based qHTS assay with rat liver microsomes (AID 1963578)
Conditions: HCT-116 p53RE-bla, beta-lactamase ratio, 16 h; series mostly up to 66 µM
Excerpt: U.S. Tox21 Program National Center for Advancing Translational Sciences [NCATS] Division of Preclinical Innovation [DPI] U.S. Environmental Protection Agency [EPA] National Institutes of Environmental Health Sciences [NIEHS] National Toxicology Program [NTP] U.S. Food and Drug Administration [FDA] Tox21 Assay Overview: p53, a tumor suppressor protein, is activated following cellular insult, including DNA damage and other cellular stresses. The activation of p53 regulates cell fate by inducing DNA repair, cell cycle arrest, apoptosis, or cellular senescence. The activation of p53, therefore, is a good indicator of DNA damage and other cellular stresses. […] The activation of the reporter gene under culture conditions can be detected by fluorescence intensity. This cell line was used to screen the Tox21 10K compound library in the condition of presence of rat liver microsomes and to identify agonists that activate the p53 signaling pathway after in vitro metabolic activation (Ooka et al., Archive of Toxicology 96:1975-1987, 2022).
Tox21 Assay Protocol Summary: The p53RE-bla cells were dispensed at 4,000cells/3ul/well in 1536-well black-clear bottom plates. After the assay plates were incubated at 37 C, 5% CO2 incubator for 5 hours, 23 nL of compounds dissolved in DMSO, positive controls or DMSO only was transferred to the assay plate. Following compound addition, 3 uL of rat liver microsomes (Molecular Toxicology, Boone, NC) at final concentration of 0.5 mg/mL and 1uL of Beta-Nicotinamide adenine dinucleotide 2-phosphate (NADPH) at final concentration of 0.5 mg/mL were transferred to the assay plate. The plates were incubated at 37 C for 16 hours. 1 uL of LiveBLAzer detection mixture was added to each well and the plates were incubated at room temperature in the dark for 2 h.

Row | Structure (SMILES) | Potency | activation
1 | CCN(CC)C(C)CN1c2ccccc2Sc2ccccc21 (stereo not given) | inactive | –
2 | NC1CCN(c2nc3c(cc2F)c(=O)c(C(=O)O)cn3-c2ccc(F)cc2F)C1 (stereo not given) | inactive | –
3 | COc1cc2nc(N3CCN(C(=O)C4CCCO4)CC3)nc(N)c2cc1OC (stereo not given) | inactive | –
4 | CC(=O)OC1CCCCC1C(C)(C)C (stereo not given) | inactive | –
5 | C=CCCCCCCCCC(=O)OCC | inactive | –
6 | N#Cc1ccc(CC(=O)c2cccc(C(F)(F)F)c2)cc1 | inactive | –
7 | CN=C(NC#N)NCCSCc1csc(N=C(N)N)n1 | inactive | –
8 | CNC(=O)c1cnn(-c2nc(N)c3ncn([C@@H]4O[C@H](CO)[C@@H](O)[C@H]4O)c3n2)c1 | inactive | –
9 | CCOC(=O)CCc1ccccc1 | inactive | –
10 | c1cc[nH]c1 | inactive | –
11 | CN1C(=O)OC(C)(C)C1=O | inactive | –
12 | CC(=O)OC[C@H]1O[C@@H](n2ncc(=O)[nH]c2=O)[C@H](OC(C)=O)[C@@H]1OC(C)=O | inactive | –
13 | CCCCCCCCCCCCOC(=O)c1ccc(O)cc1 | inactive | –
14 | CCN(CCC#N)c1ccc(N=Nc2ccc([N+](=O)[O-])cc2)cc1 | inactive | –
15 | C/C(=C(\CCOP(=O)(O)O)SC(=O)c1ccccc1)N(C=O)Cc1cnc(C)nc1N | – | -4.95% [at 5.99 µM]
16 | CCOc1cc([N+](=O)[O-])c(OCC)cc1N1CCOCC1 | inactive | –
17 | CCCCCCCCN(C)CCCCCCCC | inactive | –
18 | CC(C)(C)C1=CC(=O)C(C(C)(C)C)=CC1=O | inactive | –
19 | O=C(O)Cc1c(Cl)ccc(Cl)c1Cl | inactive | –
20 | COc1cc(C(=O)OC(COCCC(C)C)CN2CCOCC2)cc(OC)c1OC (stereo not given) | inactive | –

Row | Structure (SMILES) | Potency | activation
21 | CCOc1ccc(NC(=O)OC(C)C)cc1OCC | inactive | –
22 | Cc1ccnc(N)c1 | inactive | –
23 | CCCCCCCCCCCc1ccccc1 | inactive | –
24 | CCCCS | inactive | –
25 | CC1=CC[C@H](C(C)C)C=C1 | inactive | –
26 | Cc1ccco1 | inactive | –
27 | C/C=C(/C(=C/C)c1ccc(O)cc1)c1ccc(O)cc1 | inactive | –
28 | OC(CCCN1CCCCC1)(c1ccccc1)c1ccccc1 | inactive | –
29 | CC(=O)[C@H]1CC[C@H]2[C@@H]3C[C@H](C)C4=CC(=O)CC[C@]4(C)[C@H]3[C@@H](O)C[C@]12C | inactive | –
30 | Nc1nc(N)c(-c2ccccc2)s1 | inactive | –
31 | CNC(=O)N(c1ccccc1)c1ccccc1 | inactive | –
32 | O=C1[C@H]2CCCC[C@H]2C(=O)N1CCCCN1CCN(c2nsc3ccccc23)CC1 | inactive | –
33 | OC1(c2ccccc2)CCNCC1 | inactive | –
34 | CC(C)(C)CC(=O)OCC(=O)[C@@]1(O)CC[C@H]2[C@@H]3CCC4=CC(=O)C=C[C@]4(C)[C@H]3[C@@H](O)C[C@@]21C | inactive | –
35 | NC(Cc1ccc(Cl)cc1)C(=O)O (stereo not given) | – | 0.185% [at 0.249 µM]
36 | C=CC(=O)OCCOC(=O)CCC(=O)O | inactive | –
37 | C=CC(=O)OCCCCCCCCCC | inactive | –
38 | CCCCCc1ccco1 | inactive | –
39 | COc1ccc(OC(=O)N(CC(=O)O)Cc2ccc(OCCc3nc(-c4ccccc4)oc3C)cc2)cc1 | inactive | –
40 | O=C(Nc1ccc([N+](=O)[O-])cc1)Nc1ccc([N+](=O)[O-])cc1 | inactive | –
